AGP1-GFP MLPCN – yeast TOR pathway AGP1-GFP modulation | S. cerevisiae AGP1-GFP multiplex flow cytometry, 3 h; GFP as percent of DMSO wells | GFP response vs DMSO, % at 10 µM | 320,000 compounds, 0.02% hits | AID 2066;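 active = GFP response relative to DMSO above a set limit, near screen average plus 3 SD, cut at about 150% in these data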;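 note: median GFP channel fluorescence of the gated AGP1 strain per well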
MEP2 TOR yeast – yeast TOR pathway MEP2-GFP modulation | S. cerevisiae MEP2-GFP strain, flow cytometry GFP, 3 h; 100% = DMSO control level | GFP response vs DMSO, % at 10 µM | 330,000 compounds, 0.51% hits | AID 2016;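 active = GFP response versus DMSO above a set limit, roughly screen mean plus 3 SD, cut at about 180% in these data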;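 note: median GFP fluorescence of the barcode-gated MEP2-GFP cells per well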
LAP4-GFP MLPCN – modulators of TOR pathway LAP4-GFP in S. cerevisiae | S. cerevisiae LAP4-GFP multiplex, flow cytometry GFP, 3 h; median GFP as percent of DMSO wells | GFP response vs DMSO, % at 10 µM | 320,000 compounds, 0.34% hits;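 active = GFP response vs DMSO above a set limit, about the screen mean plus 3 SD, cut at about 150% in these data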
CIT2 TOR yeast – yeast TOR pathway CIT2-GFP modulation | GFP response vs DMSO, % at 10 µM | S. cerevisiae CIT2-GFP strain, flow cytometry, 3 h; 100 means same as DMSO wells | 320,000 compounds, 0.065% hits;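 active = GFP response relative to DMSO above a set limit, near the screen mean plus 3 SD, cut at about 150% in these data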;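 note: ratio of well median GFP fluorescence to mean of DMSO wells on the plate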
RPL19A-GFP yeast – yeast TOR pathway RPL19A-GFP modulation. S. cerevisiae RPL19A-GFP strain, flow cytometry, 3 h; stronger effect = lower value. percent response vs DMSO, % at 10 µM. 330,000 compounds, 0.3% hits. AID 2025;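 active = percent response vs DMSO below 50%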;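 note: median channel GFP fluorescence of the barcoded RPL19A-GFP strain; lower means less RPL19A-GFP as with rapamycin TOR inhibition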
LAP4 cherry2 – yeast LAP4-GFP modulation, second cherry pick; shares compounds with LAP4-GFP MLPCN; S. cerevisiae LAP4-GFP strain, flow cytometry GFP, 3 h; GFP response vs DMSO, % at 10 µM; 590 compounds, 20% hits; AID 2621;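 active = GFP signal as percent of the solvent control above about 150%, meaning raised reporter expression, limit read from the data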
MEP2 cherry2 – reconfirmed MEP2-GFP TOR pathway modulator in yeast; 590 compounds, 10% hits; GFP response vs DMSO, % at 10 µM; S. cerevisiae MEP2-GFP strain, flow cytometry GFP, 3 h; shares compounds with LAP4-GFP MLPCN;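 active = GFP signal above 150% of the solvent control wells, that is a rise of more than half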;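 note: median channel GFP fluorescence of all gated yeast cells per well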
RPL19A-GFP pick2 – yeast RPL19A-GFP TOR reporter modulation, second cherry pick | 590 compounds, 3% hits | shares compounds with LAP4-GFP MLPCN | GFP response vs DMSO, % at 10 µM | AID 2623 | S. cerevisiae RPL19A-GFP strain, flow cytometry GFP, 3 h; stronger effect = lower value; 100% means same as DMSO wells;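 active = under 65% GFP response relative to DMSO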;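 note: median GFP channel fluorescence per well over the all cells gate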
CIT2 GFP CP2 – second confirmation of modulators of TOR reporter CIT2-GFP in yeast; shares compounds with LAP4-GFP MLPCN; S. cerevisiae CIT2-GFP strain, flow cytometry GFP, 3 h; DMSO control wells read 100%; GFP response vs DMSO, % at 10 µM; 590 compounds, 8% hits;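 active = GFP response vs DMSO above about 150%, limit read from the data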;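 note: median green fluorescence per well over all gated yeast cells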
AGP1-GFP pick2 – reconfirmed modulator of AGP1-GFP TOR reporter in yeast. shares compounds with LAP4-GFP MLPCN. S. cerevisiae AGP1-GFP strain, flow cytometry GFP, 3 h. percent response vs DMSO, % at 10 µM. 590 tested, under 10 active. AID 2643;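 active = over 150 percent of DMSO response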;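 note: median GFP channel fluorescence over all cells without mother daughter split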
s288c autofluor – counter-screen for compound autofluorescence in yeast s288c cells. shares compounds with LAP4-GFP MLPCN. S. cerevisiae s288c, 520 nm autofluorescence, flow cytometry, 3 h; stronger effect = higher value; zero means same as solvent-only cells. fluorescence change (kMESF span) at 33 µM. 610 tested, under 10 active. AID 2757;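 active = fluorescence span over the dose series, or activity score, above about 33, limit read from the data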
s288c autofl DR – yeast s288c autofluorescence artifact in dose response | 110 tested, under 10 active | S. cerevisiae s288c parental, compound autofluorescence, flow cytometry, 3 h | shares compounds with LAP4-GFP MLPCN | fluorescence change (span) at 33 µM;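 active = fluorescence change span, or the activity score built from it, above 25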
TORC1 bypass gr – wildtype yeast growth loss with TORC1 bypass cells unaffected; shares compounds with LAP4-GFP MLPCN; growth rating (0-3) at 30 µM; 120 tested, under 10 active; S. cerevisiae BY4741 spot growth rating, 48-72 h; stronger effect = lower value;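 active = growth rating at most 1 for wild type yeast while the TORC1 bypass strain still grows fully, rated 3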
Numbers stand for hits; . = inactive; / = no result given. A selection: hits, their analogues and other compounds. The true share with any hit is near 0.93%.

SMILES	AGP1-GFP MLPCN	MEP2 TOR yeast	LAP4-GFP MLPCN	CIT2 TOR yeast	RPL19A-GFP yeast	s288c autofluor	others
O=C(Nc1ccc(F)cc1F)c1ccc(-n2cncn2)nc1	.	.	.	.	.	/
COCCCNC(=O)c1cc2c(=O)n3cccc(C)c3nc2n(C(C)C)c1=N	.	.	.	.	.	/	LAP4 cherry2=.;MEP2 cherry2=.;RPL19A-GFP pick2=.;CIT2 GFP CP2=.;AGP1-GFP pick2=.
O=C1ON=C(c2ccccc2)/C1=C/c1ccc(-c2ccccc2[N+](=O)[O-])o1	.	.	179	.	.	.	LAP4 cherry2=150;MEP2 cherry2=.;RPL19A-GFP pick2=.;CIT2 GFP CP2=.;AGP1-GFP pick2=.
C[C@@]12C(=O)Nc3cc(Cl)ccc3C(=O)N1[C@H]1c3ccccc3OC[C@@H]1[C@@H]2c1ccccc1	.	.	.	.	.	/
O=C1ON=C(c2ccccc2)/C1=C/c1ccco1	.	.	169	.	.	.	s288c autofl DR=.;TORC1 bypass gr=.
CN1CCN(C(c2ccc(C(F)(F)F)cc2)c2ccc3cccnc3c2O)CC1 (stereo not given)	.	.	322.0	.	.	.	s288c autofl DR=.;TORC1 bypass gr=.
NS(=O)(=O)c1ccc(CCNCc2cccnc2)cc1	.	.	.	.	.	/
O=C(CN1C(=O)NC2(CCOc3ccccc32)C1=O)NCC(F)(F)F (stereo not given)	.	.	.	.	.	/
CC(=O)N1CCc2cc(S(=O)(=O)CCC(=O)NCc3ccc(F)cc3)ccc21	.	.	.	.	.	/	LAP4 cherry2=.;MEP2 cherry2=.;RPL19A-GFP pick2=.;CIT2 GFP CP2=.;AGP1-GFP pick2=.
Cc1cc(C)c(OCC(=O)Nc2nc(-c3ccccn3)cs2)c(C)c1	.	.	153	.	.	.
Cc1ccc(-c2nc(C=Nc3ccccc3)c(O)o2)cc1	.	.	.	.	.	/
